Screen size: about 310,000 compounds; about 14,000 (4.5%) showed an effect of 50% or more. The effect is printed as a negative number. The sample holds strong results, similar compounds and a random draw of the others, so the mix is not that of the screen.
The molecules below were run against human ether-à-go-go-related gene (hERG) potassium channel (human, UniProt Q12809) (assay: primary screen, population patch clamp on CHO cells stably expressing hERG; higher = less effect of the substance).
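Also: peak tail current of the secondary pulse compared with the same well before compound.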

Sequence of human ether-à-go-go-related gene (hERG) potassium channel (Q12809 whole entry, looked up): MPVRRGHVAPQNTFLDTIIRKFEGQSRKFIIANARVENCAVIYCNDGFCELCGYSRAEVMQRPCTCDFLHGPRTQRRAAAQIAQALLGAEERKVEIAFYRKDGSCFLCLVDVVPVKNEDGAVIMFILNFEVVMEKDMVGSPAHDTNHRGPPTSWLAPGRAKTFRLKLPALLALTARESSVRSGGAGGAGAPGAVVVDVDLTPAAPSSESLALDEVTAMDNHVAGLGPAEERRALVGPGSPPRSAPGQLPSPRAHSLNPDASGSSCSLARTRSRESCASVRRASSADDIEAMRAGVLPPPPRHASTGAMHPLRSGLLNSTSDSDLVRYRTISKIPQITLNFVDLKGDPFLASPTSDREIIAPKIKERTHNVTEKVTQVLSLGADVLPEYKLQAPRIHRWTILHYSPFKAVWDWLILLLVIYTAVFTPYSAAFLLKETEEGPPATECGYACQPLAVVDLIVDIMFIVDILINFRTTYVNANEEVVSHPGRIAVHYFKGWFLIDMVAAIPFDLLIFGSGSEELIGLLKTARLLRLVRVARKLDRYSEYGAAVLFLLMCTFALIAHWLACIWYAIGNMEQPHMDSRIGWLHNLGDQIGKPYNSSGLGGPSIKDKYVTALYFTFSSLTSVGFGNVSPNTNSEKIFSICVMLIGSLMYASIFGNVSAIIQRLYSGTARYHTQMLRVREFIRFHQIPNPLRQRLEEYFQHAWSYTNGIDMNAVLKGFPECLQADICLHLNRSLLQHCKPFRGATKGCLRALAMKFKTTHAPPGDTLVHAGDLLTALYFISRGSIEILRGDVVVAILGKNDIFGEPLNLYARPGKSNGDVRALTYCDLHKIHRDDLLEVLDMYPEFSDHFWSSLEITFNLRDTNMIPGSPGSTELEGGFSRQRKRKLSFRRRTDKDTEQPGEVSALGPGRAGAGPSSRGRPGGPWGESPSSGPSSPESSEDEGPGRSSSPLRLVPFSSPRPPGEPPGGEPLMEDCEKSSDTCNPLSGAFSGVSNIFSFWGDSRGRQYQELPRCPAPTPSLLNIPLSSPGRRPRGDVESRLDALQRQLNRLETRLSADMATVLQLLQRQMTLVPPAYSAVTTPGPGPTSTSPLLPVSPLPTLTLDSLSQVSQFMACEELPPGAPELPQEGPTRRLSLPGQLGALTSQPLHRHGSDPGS

Compound	hERG current change (%, negative = inhibition) at 10uM
COc1cccc(CC2(CO)CCCN(CC3=Cc4cc(OC)ccc4OC3)C2)c1 (stereo not shown)	-21.5%
COCCCN(C(=O)CCOc1ccc(C(C)(C)C)cc1)c1c(N)n(Cc2ccccc2)c(=O)[nH]c1=O	-62.2%
Cc1cc(-c2nnc(SCC(=O)Nc3cccc(Cl)c3)n2N)n[nH]1	-71.9%
O=[N+]([O-])c1ccc(NNS(=O)(=O)c2cc(Cl)ccc2Cl)nc1	-68.8%
CCCCCCCNC(=O)C1(CC2CC(c3cccc(Br)c3)=NO2)CCNCC1 (stereo not shown)	-70.3%
CN(C)/C=N/c1ncn(-c2ncc(C(F)(F)F)cc2Cl)n1	17.5%
CCS(=O)(=O)NCC(c1ccco1)N1CCN(c2ccccc2F)CC1 (stereo not shown)	-1.69%
O=C(NCc1ccco1)/C(=C/c1ccccc1)NC(=O)c1ccco1	4.72%
Cc1cc(OC(C)C(=O)N2CCN(c3ccc(F)cc3)CC2)c2c(C)cc(=O)oc2c1 (stereo not shown)	-1.27%
CSc1ccccc1NS(=O)(=O)c1cccc2nonc12	1.51%
CSc1ccc(S(=O)(=O)NCC(=O)OCC(=O)NCc2cccs2)cc1[N+](=O)[O-]	-44.5%
CCn1cc(C(=O)NCCC(C)C)c(=O)c2cc(F)c(N3CCN(C(=O)c4ccco4)CC3)cc21	-11.3%
CN(Cc1cc2ccccc2[nH]c1=O)C(=O)C1CCCCC1	-71.6%
Cc1cc2c(C)nc(N/N=C/c3ccc(F)cc3)nc2o1	-52.7%
COC(=O)CSc1ncnc2c(C)csc12	3.11%
CCCCCCN1C2=NCCCN2c2ccccc21.Cl	-78.3%
COc1ccc(CC(=O)N2CCN(c3ccccn3)CC2)cc1	7.79%
C=CCOc1ccccc1CN1CCCN(C)CC1	6.51%
COc1ccc(OC)c(CN2CCN(C(=O)CNC(=O)c3cc(C)cc(C)c3)CC2)c1	-42.7%
CC(C)=CCCC1=CCC2C(=O)NNC(=O)C2C1 (stereo not shown)	9.53%
Cl.O=C(CCN1CCN(C/C=C/c2ccccc2)CC1)Nc1ccccc1Cl	-76.4%

Compound	hERG current change (%, negative = inhibition) at 10uM
Cc1ccc(S(=O)(=O)NCc2n[nH]c(=S)n2C)cc1	21%
Cc1ccc2c(C(=O)CN3CCCC(C)C3)c(C)[nH]c2c1 (stereo not shown)	-14.8%
Cc1ccc(-n2c(SCC(=O)N3CCOCC3)nnc2-c2cccnc2)cc1C	-16.9%
CCN1CCCC1CNC(=O)CN(C)S(=O)(=O)c1ccc(Cl)cc1 (stereo not shown)	-21.6%
CCCc1cc(NCC2CCCO2)n2c(nc3ccccc32)c1C#N (stereo not shown)	-66.5%
COc1ccc(Br)cc1CNc1ccccc1.O=C(O)C(=O)O	9.4%
CCCCCC(=O)N1CC2(CC(c3cccc(NC(=O)COc4ccc(Cl)cc4)c3)=NO2)C[C@@H]1C(N)=O (stereo partly shown)	-77%
Cc1nn(Cc2ccccc2)c(C)c1C(=O)OCC(=O)c1cc(C)n(CC(F)(F)F)c1C	-2.57%
CCc1nc(N2CCN(C(C)=O)CC2)c2c3c(sc2n1)CCCC3	-20.1%
CCCCCn1c(SCC(=O)CC(=O)OCC)nc2cc(C(=O)N3CCC(C(N)=O)CC3)ccc2c1=O	-17.7%
CCCN(Cc1nnc(-c2ccccc2Cl)o1)C(=O)c1cccc(S(=O)(=O)N2CCOCC2)c1	-6.05%
COC(=O)[C@@H]1[C@H]2C[C@H]3c4[nH]c5ccccc5c4CCN3C[C@@H]2CC[C@@H]1O	-57.5%
COCc1ccccc1C1=CC(=O)C[C@H](c2ccc(OC)cc2)C1	-12.3%
Nc1ccc2c(c1)nnn2-c1ccccc1	-7.35%
CCc1nc2ccc(C(=O)NCCCN3CCN(c4ccccc4F)CC3)cc2nc1CC	-49.8%
CCS(=O)(=O)NCC(c1cccnc1)N1CCN(c2ccccc2OC)CC1 (stereo not shown)	0.421%
O=C(NCCN1CCOCC1)c1sc2ccccc2c1Cl	-6.21%
COc1ccc(/C=N/NC(=O)CCC(=O)Nc2ccc(F)cc2)c(OC)c1	14.9%
CCN(C(=O)COC(=O)c1cc([N+](=O)[O-])ccc1N1CCOCC1)c1ccccc1	-34.3%
CCOC(=O)c1ccc(S(=O)(=O)N2CCN(c3ccccn3)CC2)cc1	8.95%
O=C(COC(=O)C1(c2ccc(F)cc2)CCCC1)NCc1ccco1	-2.02%

Compound	hERG current change (%, negative = inhibition) at 10uM
CC(C)CCNC(=O)c1cc([N+](=O)[O-])ccc1N1CCOCC1	-17.1%
CN1CCN(CCCNC(=O)c2ccc3c(=O)n(CCc4ccccc4)c(=O)[nH]c3c2)CC1	15.3%
Cc1cccc(N2CCN(C(=O)COc3ccc4c(C)cc(=O)oc4c3C)CC2)c1C	13.6%
O=C(Nc1cccc(S(=O)(=O)N2CCCC2)c1)c1ccc2c(=O)n3c(nc2c1)CCCCC3	-57.1%
CCOC(=O)Cc1csc(NC(=O)CC)n1	3.71%
Br.Cc1nc(-c2ccc(C(=O)O)cc2)cs1	7.39%
CCOc1ccc(/C=N/NC(=O)c2ccc(O)cc2)cc1CN1CC2CC(C1)c1cccc(=O)n1C2 (stereo not shown)	4.7%
CC1CCc2c(sc3nc(C4CC4)nc(N4CCN(C(=O)c5ccco5)CC4)c23)C1 (stereo not shown)	-19.2%
N#Cc1cn(-c2ccccc2)nc1-c1ccc2c(c1)OCCO2	11.8%
COc1cccc(NC(=O)N2CCOCC2)c1	-14.8%
Cc1ccc(C(=O)Nc2cc(S(=O)(=O)N3CCOCC3)ccc2N2CCCC2)cc1	-8.42%
COc1cccc(NC(=O)c2ccccc2-c2ccccc2C(=O)O)c1	10.1%
Cc1ccc2oc(=O)c3cc(C(=O)NCCCN4CCCC(C)C4)sc3c2c1 (stereo not shown)	-34.9%
O=c1c2ccccc2nc2n1CCC2	13.6%
CCCNCC1C(Oc2ccc(Cl)cc2)C(=O)N1c1ccccc1C (stereo not shown)	-48.6%
COc1ccc(-c2coc3c(CN4CCCCC4)c(O)c(CN4CCCCC4)c(O)c3c2=O)cc1	-79.2%
O=C(Cn1ncc2c([nH]c3ccccc32)c1=O)N1CCN(c2ccccc2F)CC1	1.65%
CCN(CC)CCNC(=O)c1cc2cc(Br)ccc2s1	-61.1%
CC(SCc1ccccc1)C(=O)NC1CCCC1 (stereo not shown)	3.27%
CCc1cc2cccc(C)c2nc1SCC(=O)NNC(=O)c1ccco1	-0.00372%
CC(C)N=c1cc2n(-c3ccc(Cl)cc3)c3ccccc3nc-2cc1Nc1ccc(Cl)cc1	35.9%

Compound	hERG current change (%, negative = inhibition) at 10uM
COc1ccc(-c2nn(-c3ccccc3)cc2CO)cc1	4.56%
O=C(c1oc2ccccc2c1CSCc1ccccc1)N1CCN(c2ncccn2)CC1	1.59%
O=C(O)c1ccccc1C(=O)c1ccc2c(c1)N(Cc1cccc(F)c1)C(=O)CO2	-18.1%
CCOC(=O)C1CCCN(Cc2c(C(=O)N3CCOCC3)nc3ccccn23)C1 (stereo not shown)	8.12%
O=C(Oc1ccc(-c2nnco2)cc1)N1CCOCC1	1.23%
CCN(CC)CCNc1ncnc2c1[nH]c1ccc(OC)cc12	-63.4%
O=C(Nc1ccc(N2CCOCC2)c(Cl)c1)c1ccc2c(c1)OCCO2	-0.379%
O=C(NCc1ccccn1)C1CC(c2ccccc2Cl)=NO1 (stereo not shown)	14.1%
c1ccc([C@H]2CN3C(=N2)Sc2ccccc23)cc1	-19.2%
COc1ccccc1NCCC(=O)OCC(=O)NC1CCCC(C)C1C (stereo not shown)	9.37%
O=C(c1cnsn1)N1CCC(CO)(Cc2cccc(F)c2)CC1	10.8%
CC1(C)Cc2c(sc3nc(NCCN4CCOCC4)n4ncnc4c23)CO1	-5.72%
O=C(CSCc1cccc(CSCC(=O)Nc2ccc3ccccc3c2)n1)Nc1ccc2ccccc2c1	9.54%
O=C(COc1ccccc1)Nc1ccc(CN2CCCCC2)cc1	-26.9%
COc1cccc(CNC23CC4CC(CC(C4)C2)C3)c1OCc1ccccc1.Cl	-50%
Fc1cccc(NCc2ccoc2)c1	-7.89%
CCN1CCN(C(=O)/C=C/c2ccc(C(C)C)cc2)CC1	-35.2%
COc1ccc(C(=O)NNC(=O)C23CC4CC(CC(C4)C2)C3)cc1OC	0.327%
O=C(NCC(=O)N(c1cccc(F)c1)C(C(=O)NCC1CCCO1)c1ccccc1)c1ccco1 (stereo not shown)	6.26%

— publication PMC4336329 (PLoS ONE, 2015)
